# Compound activity from PubChem.
# Compounds with a hit are over-represented: about 19% of the library has one in this group of screens.
# TGFb inhibitor: inhibitors of TGF-b signaling | HepG2 CAGA-GFP TGF-b/SMAD3 reporter, GFP fluorescence, 18 h; TGF-beta stimulated, 500 pg/mL final | Potency, µM (series often up to 46.1 µM), for the others: at the top dose activity, negative = inhibition, usual class: inhibitors | 410,000 tested, 1.2% active | AID 588855; note: potency is the fitted concentration of half-maximal effect; % is set by controls: 0 for no effect and ±100 for the full control effect; nearly all actives have a fitted effect of over 65% in size
#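 Inhibition of TGF-beta-driven CAGA-GFP reporter expression in HEPG2 cells is measured by cellular GFP fluorescence after 18 h stimulation with 500 pg/mL recombinant TGF-beta in 1% FBS medium at 37 degrees C.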
# ASM inhibitor: human S-ASM enzyme inhibition; P17405; 340,000 tested, 0.006% active; Potency, µM (doses to about 57.5 µM), for the others: at the top dose activity change, negative = inhibition, most hits filed as inhibitors; placental ASM, HMU-PC fluorogenic substrate, 60 min; note: potency is the fitted concentration of half-maximal effect
# Target sequence (P17405 47-631 limits assumed): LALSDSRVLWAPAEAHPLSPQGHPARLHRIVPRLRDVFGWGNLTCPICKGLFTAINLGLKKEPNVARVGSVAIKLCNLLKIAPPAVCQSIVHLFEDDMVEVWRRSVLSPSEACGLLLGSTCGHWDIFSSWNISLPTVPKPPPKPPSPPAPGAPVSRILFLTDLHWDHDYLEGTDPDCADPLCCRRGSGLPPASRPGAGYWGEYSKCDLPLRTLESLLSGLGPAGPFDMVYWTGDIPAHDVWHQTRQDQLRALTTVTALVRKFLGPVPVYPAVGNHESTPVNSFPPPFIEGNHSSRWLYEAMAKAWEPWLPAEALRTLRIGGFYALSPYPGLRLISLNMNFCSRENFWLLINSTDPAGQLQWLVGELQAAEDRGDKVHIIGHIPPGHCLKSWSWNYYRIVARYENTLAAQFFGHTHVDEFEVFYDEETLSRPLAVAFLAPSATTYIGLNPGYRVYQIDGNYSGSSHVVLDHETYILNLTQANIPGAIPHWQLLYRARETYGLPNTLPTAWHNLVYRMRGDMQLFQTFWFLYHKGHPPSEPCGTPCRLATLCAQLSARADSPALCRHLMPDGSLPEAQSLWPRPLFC
#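 Human placenta-derived ASM enzyme was preincubated with compound for 10 minutes at room temperature, then given fluorogenic substrate HMU-PC0 (9 uM final) for 60 minutes at 37 °C; a pH 10 stop preceded fluorescence reading at Ex 386/Em 447 nm.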
# HepG2 viability: counter-screen for TGF-b inhibitors: cytotoxicity in HepG2 cells; HepG2 CAGA-GFP viability, ATP luminescence, 18 h; Potency, µM (series often up to 46.1 µM), inactives show at the highest dose activity change, negative = cytotoxicity, most hits filed as cytotoxic; 410,000 tested, 0.76% active; AID 588856; note: potency is the fitted concentration of half-maximal effect
#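 HepG2 CAGA-GFP cells (1000/well, DMEM with 1% FBS) received compound, then TGF-beta at 500 pg/mL final, and were incubated 18 hours at 37 degrees C. Viability was read by CellTiter-Glo luminescence. Media-only wells were set as complete cell-killing and DMSO as no toxicity.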
# TDP1 cell CPT: DT40-hTDP1 cell growth loss with CPT | 420,000 tested, 12% active | chicken DT40 Tdp1-/-;hTDP1 cells + 20 nM CPT, ATP luminescence, 48 h | Potency, µM (top dose mostly 46.2 µM), without a hit: at the top dose activity change, negative = growth inhibition, most hits filed as inhibitors; note: potency is the fitted concentration of half-maximal effect; % is set by controls: 0 for no effect and ±100 for the full control effect; nearly all actives have a fitted effect of over 55% in size
#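 Chicken DT40 Tdp1-/- cells complemented with human TDP1, 400 cells/well, exposed to compounds plus 20 nM camptothecin for at least 48 h at 37 C; viability read as ATP content by CellTiter-Glo luminescence.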
# DT40 TDP1 no CPT: qHTS for Inhibitors of human tyrosyl-DNA phosphodiesterase 1 (TDP1): qHTS in cells in absence of CPT; DT40 Tdp1-/- hTDP1 cells, no CPT, ATP luminescence, 48 h; Potency, µM (highest dose often 46.2 µM), for the others: at the top dose activity change, negative = growth inhibition, most hits filed as inhibitors; 420,000 tested, 15% active; AID 686978, 2013; note: potency is the fitted concentration of half-maximal effect; % is set by controls: 0 for no effect and ±100 for the full control effect; nearly all actives have a fitted effect of over 55% in size
#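 No-CPT arm: Tdp1-/-;hTDP1 DT40 cells (400/well) plus compounds, incubated ≥48 hr at 37 °C. Readout CellTiter-Glo luminescence.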
# IL-1B inflam inh: inflammasome signaling inhibition, IL-1 beta readout; AID 743279; activity change, % at 57.5 µM; 360,000 tested, 4.7% active; THP-1 LPS/ATP IL-1B secretion, AlphaLISA, 16 h; hits give low values; in the data active = activity change below about -50%; inconclusive = mostly about -30% to -49%; note: % is set by controls: 0 for no effect and ±100 for the full control effect
#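 THP-1 cells pretreated 1 hr with compounds (up to 57.5 uM final), then stimulated with LPS (250 ng/mL final) plus ATP (1.25 mM final); secreted IL-1B measured by AlphaLISA after 16 hr, decreased signal indicating inhibition.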
# An asterisk follows results filed as active; i = inactive; ? = inconclusive; . = not tested or not shown. Unless noted, calls come from the whole dose curve; as a rule, active = well fitted curve in the direction sought with a large enough effect; inconclusive = small, poorly fitted or top-dose-only effect, or another doubt; inactive = no such curve, though single readings can be large; an effect the other way counts as inactive or inconclusive.
SMILES,TGFb inhibitor,ASM inhibitor,HepG2 viability,TDP1 cell CPT,DT40 TDP1 no CPT,IL-1B inflam inh
Cc1ccc(CNC(=O)c2ccc3c(c2)c(C)c(C)n3Cc2ccc(Cl)cc2)o1,-29%,.,-23%,?,5.2µM*,.
CCOc1ccc2[nH]c3c(N4CCN(C(=O)c5ccco5)CC4)ncnc3c2c1,-11%,134%,-34%,16µM*,13µM*,-11
CCn1cc(CN2CCC(C(=O)Nc3ccc(Oc4cccnc4)cc3)CC2)cn1,-10%,1%,-19%,-13%,-3%,0
COc1c(Cl)cnn(-c2ccc(Cl)c(Cl)c2)c1=O,-8%,-2%,-9%,3%,-4%,-98*
N/C(=N\OC(=O)c1cc([N+](=O)[O-])ccc1Cl)c1cccnc1,1%,-4%,19%,?,?,-101*
COc1ccc([C@H]2C[C@H](n3cc(-c4ccc(F)cc4)nn3)[C@@H](O)CN2CC2CCCCC2)cc1,?,.,-8%,?,?,-10
COc1ccc(C2=NN(C(=O)c3ccc(Cl)c([N+](=O)[O-])c3)C(c3ccccc3)C2)cc1 (stereo unspecified),-19%,-9%,-8%,?,?,-14
CC1=NN(C(N)=S)C(=O)C1N=Nc1c(Br)cc(Br)cc1Br (stereo unspecified),-25%,-2%,-30%,-28%,-28%,8
Cc1c(C(=O)N2CCOCC2)oc2c1-c1nn(CC(=O)NCc3ccccc3)cc1CC2,-19%,.,-18%,?,?,.
Cn1c(C(=O)N2CCCC(C(=O)NCc3cccs3)C2)cc2sccc21 (stereo unspecified),?,2%,-1%,?,-29%,0
COCCCNC(=O)/C(C#N)=C/c1c(N2CCN(c3ccccc3)CC2)nc2ccccn2c1=O,7%,i,-4%,?,15µM*,0
NS(=O)(=O)c1ccc(N=Nc2nc3[nH]cnc(=S)c3[nH]2)cc1,?,.,-42%,5µM*,6.3µM*,.
CCN(CC)Cc1c(O)ccc2occ(C(=O)c3ccccc3)c12,-8%,-2%,-9%,?,-13%,0
CCOc1ccccc1CNC(=O)C1CCN(Cc2cc3ccccc3n2Cc2ccccc2)CC1,0%,.,-3%,?,16µM*,.
COc1ccc(N(C(=O)Cn2nnc3ccccc32)C2(C(=O)NC3CCCC3)CCCCC2)cc1,-9%,3%,-14%,?,?,-58*
O=C(Oc1ccccc1)N1CCC2(CCCN(c3ccncc3)C2)CC1,.,.,.,21µM*,15µM*,.
CCOc1ccc(-c2cc(-c3nc(-c4ccc(OC)c(OC)c4)no3)[nH]n2)cc1,22%,.,-17%,16µM*,6.5µM*,.
COc1ccc(C)cc1NC(=O)C(NS(=O)(=O)c1cccc2nsnc12)c1ccccc1 (stereo unspecified),-30%,.,-5%,?,?,.
CC(C)Cn1c(=O)c2sccc2n2c(CCCC(=O)Nc3ccc(Cl)cc3)nnc12,-27%,.,-22%,?,18µM*,.
COC(=O)C1=CN(Cc2ccc(OC)c(OC)c2)C=C(C(=O)OC)C1c1ccccc1F,-8%,i,-15%,?,?,13
Cc1cc(=O)n2nc(N(C)CC(=O)NCc3ccccc3C)sc2n1,2%,.,1%,-29%,-5%,.
C=C1CCC[C@]2(C)C[C@H]3OC(=O)C(CNCC(OC)OC)[C@H]3CC12 (stereo partly specified),0%,6%,18%,?,18µM*,-78*
COc1ccc(/C=N/NC(=O)c2snnc2C)c(OC)c1OC,13%,-4%,-7%,1%,-2%,21
Cc1c(NC(=O)C(C)OC(=O)c2ncc(Cl)c(Cl)c2Cl)c(=O)n(-c2ccccc2)n1C (stereo unspecified),?,.,4%,-4%,4%,-72*
CC(C)(C)NC(=O)c1ccc2c(c1)C1C3CCC(C3)C1C(c1ccccc1)N2 (stereo unspecified),20%,?,6%,13µM*,12µM*,?
SMILES,TGFb inhibitor,ASM inhibitor,HepG2 viability,TDP1 cell CPT,DT40 TDP1 no CPT,IL-1B inflam inh
COc1c(F)c(F)c(C(=O)Nc2ccc(-c3nc4ccccc4[nH]3)cc2)c(F)c1F,28%,6%,30%,6.5µM*,4.6µM*,9
COc1ccc(C2CC(c3ccc(OC)cc3O)=NN2C(=O)c2ccccc2)cc1 (stereo unspecified),0%,-18%,-8%,21µM*,21µM*,-11
CCc1ccc(N2C=C(C(=O)OC)C(c3ccccc3F)C(C#N)=C2N)cc1 (stereo unspecified),.,.,.,?,23µM*,-21
O=C(Nc1ccc2oc(-c3ccc4ccccc4c3)nc2c1)c1cccc(Cl)c1Cl,-11%,.,-10%,8.2µM*,5.2µM*,.
O=C(NC(=S)Nc1cccnc1)c1ccccc1,13%,0%,7%,-9%,-19%,1
Cc1nc2ccn(Cc3cccnc3)c(=O)c2cc1C(=O)N1CCN(c2ccccc2)CC1,-28%,.,-1%,-1%,-1%,.
COC(=O)c1ccsc1NC(=O)c1cccc(OC)c1,11%,3%,-3%,8%,-17%,21
COc1cc(NC(=O)[C@H]2CCCN2S(=O)(=O)c2cccc3cccnc23)cc(OC)c1OC,?,-1%,-10%,15µM*,?,2
COc1ccc(N2CC(O)=C(c3nc(-c4ccc(F)cc4)cs3)C2=N)cc1OC,0%,-24%,40%,?,18µM*,-1
Cc1ccc(NS(=O)(=O)c2c(C)[nH]c(C)c2C(=O)N2CCCCC2)c(Cl)c1,-5%,1%,-7%,?,-19%,0
COc1ccc(NC(=O)Cn2nnc(-c3ccccc3F)n2)cc1,51%,4%,0%,-13%,-27%,-2
O=C(OCc1cn([C@@H]2CN(C(=O)C3CCCCC3)[C@@H](c3ccccc3)C[C@H]2O)nn1)c1ccccc1,-1%,.,0%,0%,?,9
O=C(NC(=S)Nc1ccc(S(=O)(=O)Nc2nccs2)cc1)c1ccc(F)cc1,?,-6%,-10%,2%,-20%,11
S=C1NC2=C(CCCC2=C2SCCS2)C(c2ccccc2)N1 (stereo unspecified),0%,-2%,-13%,-16%,16µM*,-84*
CCCCNS(=O)(=O)c1cc(-c2nn(C)c(=O)c3ccccc23)ccc1C,0%,8%,-1%,?,-1%,-65*
